Experiment [1] addresses T1, Serine/threonine-protein kinase D2 (Homo sapiens) (UniProt Q9BZL6).
T1 sequence (whole entry): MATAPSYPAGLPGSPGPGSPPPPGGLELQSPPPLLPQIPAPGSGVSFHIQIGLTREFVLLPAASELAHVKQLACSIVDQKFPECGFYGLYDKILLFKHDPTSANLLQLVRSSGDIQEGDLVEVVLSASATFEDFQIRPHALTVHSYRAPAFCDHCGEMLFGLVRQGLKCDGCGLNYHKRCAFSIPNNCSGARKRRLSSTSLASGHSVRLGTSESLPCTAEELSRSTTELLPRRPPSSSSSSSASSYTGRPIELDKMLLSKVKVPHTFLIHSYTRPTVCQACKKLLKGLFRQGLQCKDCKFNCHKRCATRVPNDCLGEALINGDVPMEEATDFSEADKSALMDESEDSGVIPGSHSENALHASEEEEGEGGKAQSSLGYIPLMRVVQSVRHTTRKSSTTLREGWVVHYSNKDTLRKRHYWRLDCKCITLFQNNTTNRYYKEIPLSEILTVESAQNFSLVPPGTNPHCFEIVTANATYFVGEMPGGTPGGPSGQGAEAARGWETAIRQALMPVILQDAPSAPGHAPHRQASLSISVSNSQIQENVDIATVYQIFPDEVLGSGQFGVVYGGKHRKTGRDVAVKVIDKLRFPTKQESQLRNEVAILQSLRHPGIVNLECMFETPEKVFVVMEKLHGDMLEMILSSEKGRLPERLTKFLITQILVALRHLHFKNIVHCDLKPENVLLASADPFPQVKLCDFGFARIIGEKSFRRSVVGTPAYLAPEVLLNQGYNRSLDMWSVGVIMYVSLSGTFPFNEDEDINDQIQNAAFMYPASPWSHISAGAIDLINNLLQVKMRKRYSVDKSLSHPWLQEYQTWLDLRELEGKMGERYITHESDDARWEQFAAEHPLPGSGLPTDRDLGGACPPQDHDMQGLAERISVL
The following applies: at 1 µM.

The target in experiment [2] is T2, Serine/threonine-protein kinase D3 (Homo sapiens) (UniProt O94806).
T2 sequence (whole entry): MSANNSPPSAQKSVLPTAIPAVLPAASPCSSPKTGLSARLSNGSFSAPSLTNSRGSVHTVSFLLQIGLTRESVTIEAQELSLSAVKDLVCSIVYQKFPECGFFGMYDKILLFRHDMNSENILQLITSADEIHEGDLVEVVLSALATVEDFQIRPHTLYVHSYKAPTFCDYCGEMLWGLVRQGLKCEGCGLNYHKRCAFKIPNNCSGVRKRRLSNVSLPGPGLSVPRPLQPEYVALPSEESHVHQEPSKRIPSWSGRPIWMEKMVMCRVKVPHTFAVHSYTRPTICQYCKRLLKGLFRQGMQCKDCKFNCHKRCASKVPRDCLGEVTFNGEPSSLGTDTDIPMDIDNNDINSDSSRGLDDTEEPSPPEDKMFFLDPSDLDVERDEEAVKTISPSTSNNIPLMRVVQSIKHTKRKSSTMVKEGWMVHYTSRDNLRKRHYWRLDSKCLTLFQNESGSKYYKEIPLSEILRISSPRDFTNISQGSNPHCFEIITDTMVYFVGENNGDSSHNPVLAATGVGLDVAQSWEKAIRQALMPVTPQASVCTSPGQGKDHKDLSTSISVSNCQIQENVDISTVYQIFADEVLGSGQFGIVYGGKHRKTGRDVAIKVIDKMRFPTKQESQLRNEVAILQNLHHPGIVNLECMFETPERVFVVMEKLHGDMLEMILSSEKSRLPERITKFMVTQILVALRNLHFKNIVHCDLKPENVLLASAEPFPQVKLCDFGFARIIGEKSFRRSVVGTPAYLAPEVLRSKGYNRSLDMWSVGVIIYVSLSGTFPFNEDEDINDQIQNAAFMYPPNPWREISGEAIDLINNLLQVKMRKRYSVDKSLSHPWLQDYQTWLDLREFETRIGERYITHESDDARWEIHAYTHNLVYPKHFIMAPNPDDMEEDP
The following applies: at 0.1 µM.

For experiment [3], the target named is T2, Serine/threonine-protein kinase D3 (Homo sapiens). The following applies: at 1 µM.
The target in experiment [4] is T3, cGMP-dependent protein kinase 1 (Homo sapiens) (UniProt Q13976).
T3 sequence (whole entry): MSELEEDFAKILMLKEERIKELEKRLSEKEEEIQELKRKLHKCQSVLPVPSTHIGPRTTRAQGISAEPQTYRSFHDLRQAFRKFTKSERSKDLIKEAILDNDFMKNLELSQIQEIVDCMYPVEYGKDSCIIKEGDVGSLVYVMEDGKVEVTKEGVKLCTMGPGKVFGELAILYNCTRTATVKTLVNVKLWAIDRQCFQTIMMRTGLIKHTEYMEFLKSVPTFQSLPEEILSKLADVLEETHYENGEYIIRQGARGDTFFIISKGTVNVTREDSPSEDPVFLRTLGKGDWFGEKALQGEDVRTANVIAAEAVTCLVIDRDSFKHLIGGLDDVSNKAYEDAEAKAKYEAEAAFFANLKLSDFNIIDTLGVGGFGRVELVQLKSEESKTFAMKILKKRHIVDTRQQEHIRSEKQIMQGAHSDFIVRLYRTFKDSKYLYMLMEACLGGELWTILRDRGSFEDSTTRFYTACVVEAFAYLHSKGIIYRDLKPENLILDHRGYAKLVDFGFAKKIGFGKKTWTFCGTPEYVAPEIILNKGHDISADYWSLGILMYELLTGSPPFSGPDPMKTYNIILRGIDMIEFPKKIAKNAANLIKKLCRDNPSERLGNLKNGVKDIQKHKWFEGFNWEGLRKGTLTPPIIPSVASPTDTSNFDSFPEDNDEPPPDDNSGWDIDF
The settings on record: at 0.1 µM.

Experiment [5] deals with T3, cGMP-dependent protein kinase 1 (Homo sapiens). The settings on record: at 1 µM.
Experiment [6] has as its target T4, cGMP-dependent protein kinase 2 (Homo sapiens) (UniProt Q13237).
T4 sequence (whole entry): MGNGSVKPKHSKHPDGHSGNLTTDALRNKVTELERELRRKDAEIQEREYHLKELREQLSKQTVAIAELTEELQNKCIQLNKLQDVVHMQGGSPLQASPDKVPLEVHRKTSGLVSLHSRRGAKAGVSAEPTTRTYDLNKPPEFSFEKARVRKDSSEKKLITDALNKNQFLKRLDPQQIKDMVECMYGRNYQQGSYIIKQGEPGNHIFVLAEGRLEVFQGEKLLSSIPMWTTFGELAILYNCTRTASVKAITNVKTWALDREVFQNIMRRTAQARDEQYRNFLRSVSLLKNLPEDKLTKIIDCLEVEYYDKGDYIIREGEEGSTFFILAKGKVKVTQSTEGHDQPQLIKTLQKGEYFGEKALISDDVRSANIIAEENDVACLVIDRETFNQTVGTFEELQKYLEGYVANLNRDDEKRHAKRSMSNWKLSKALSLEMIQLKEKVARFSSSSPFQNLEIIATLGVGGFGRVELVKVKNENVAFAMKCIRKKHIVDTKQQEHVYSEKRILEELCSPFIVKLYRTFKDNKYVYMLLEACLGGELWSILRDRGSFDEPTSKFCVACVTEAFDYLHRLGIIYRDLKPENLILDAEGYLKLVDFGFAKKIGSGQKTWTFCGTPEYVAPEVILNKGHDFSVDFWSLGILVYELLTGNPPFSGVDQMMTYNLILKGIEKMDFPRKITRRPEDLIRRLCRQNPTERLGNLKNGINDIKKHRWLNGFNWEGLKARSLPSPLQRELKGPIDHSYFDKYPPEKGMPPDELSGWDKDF
The following applies: at 0.1 µM.

For experiment [7], the target named is T4, cGMP-dependent protein kinase 2 (Homo sapiens). The following applies: at 1 µM.
The target of experiment [8] is T5, cAMP-dependent protein kinase catalytic subunit PRKX (Homo sapiens) (UniProt P51817).
T5 sequence (whole entry): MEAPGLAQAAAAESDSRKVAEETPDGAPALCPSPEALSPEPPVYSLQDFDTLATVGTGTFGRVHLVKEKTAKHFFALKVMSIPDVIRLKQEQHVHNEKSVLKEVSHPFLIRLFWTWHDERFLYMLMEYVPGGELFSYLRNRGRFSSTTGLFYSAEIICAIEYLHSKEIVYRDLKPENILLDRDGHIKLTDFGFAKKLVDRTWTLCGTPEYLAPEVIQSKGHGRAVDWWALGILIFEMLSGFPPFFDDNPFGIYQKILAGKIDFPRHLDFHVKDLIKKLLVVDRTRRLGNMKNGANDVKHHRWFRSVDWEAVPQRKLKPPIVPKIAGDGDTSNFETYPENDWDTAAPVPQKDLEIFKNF
The settings on record: at 0.1 µM.

The target in experiment [9] is T5, cAMP-dependent protein kinase catalytic subunit PRKX (Homo sapiens). The settings on record: at 1 µM.
Experiment [10] has as its target Rho-associated protein kinase 1 (Homo sapiens) (UniProt Q13464). The settings on record: at 0.1 µM.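 Note: values are mean percent inhibition of ROCK1.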

The source of these data is ChEMBL document CHEMBL1961873, “Compounds: GSK PKIS; Assays: Nanosyn kinase panel” (2012).

Rho-associated protein kinase 1 (Homo sapiens), sequence (Q13464 2-1354 limits assumed): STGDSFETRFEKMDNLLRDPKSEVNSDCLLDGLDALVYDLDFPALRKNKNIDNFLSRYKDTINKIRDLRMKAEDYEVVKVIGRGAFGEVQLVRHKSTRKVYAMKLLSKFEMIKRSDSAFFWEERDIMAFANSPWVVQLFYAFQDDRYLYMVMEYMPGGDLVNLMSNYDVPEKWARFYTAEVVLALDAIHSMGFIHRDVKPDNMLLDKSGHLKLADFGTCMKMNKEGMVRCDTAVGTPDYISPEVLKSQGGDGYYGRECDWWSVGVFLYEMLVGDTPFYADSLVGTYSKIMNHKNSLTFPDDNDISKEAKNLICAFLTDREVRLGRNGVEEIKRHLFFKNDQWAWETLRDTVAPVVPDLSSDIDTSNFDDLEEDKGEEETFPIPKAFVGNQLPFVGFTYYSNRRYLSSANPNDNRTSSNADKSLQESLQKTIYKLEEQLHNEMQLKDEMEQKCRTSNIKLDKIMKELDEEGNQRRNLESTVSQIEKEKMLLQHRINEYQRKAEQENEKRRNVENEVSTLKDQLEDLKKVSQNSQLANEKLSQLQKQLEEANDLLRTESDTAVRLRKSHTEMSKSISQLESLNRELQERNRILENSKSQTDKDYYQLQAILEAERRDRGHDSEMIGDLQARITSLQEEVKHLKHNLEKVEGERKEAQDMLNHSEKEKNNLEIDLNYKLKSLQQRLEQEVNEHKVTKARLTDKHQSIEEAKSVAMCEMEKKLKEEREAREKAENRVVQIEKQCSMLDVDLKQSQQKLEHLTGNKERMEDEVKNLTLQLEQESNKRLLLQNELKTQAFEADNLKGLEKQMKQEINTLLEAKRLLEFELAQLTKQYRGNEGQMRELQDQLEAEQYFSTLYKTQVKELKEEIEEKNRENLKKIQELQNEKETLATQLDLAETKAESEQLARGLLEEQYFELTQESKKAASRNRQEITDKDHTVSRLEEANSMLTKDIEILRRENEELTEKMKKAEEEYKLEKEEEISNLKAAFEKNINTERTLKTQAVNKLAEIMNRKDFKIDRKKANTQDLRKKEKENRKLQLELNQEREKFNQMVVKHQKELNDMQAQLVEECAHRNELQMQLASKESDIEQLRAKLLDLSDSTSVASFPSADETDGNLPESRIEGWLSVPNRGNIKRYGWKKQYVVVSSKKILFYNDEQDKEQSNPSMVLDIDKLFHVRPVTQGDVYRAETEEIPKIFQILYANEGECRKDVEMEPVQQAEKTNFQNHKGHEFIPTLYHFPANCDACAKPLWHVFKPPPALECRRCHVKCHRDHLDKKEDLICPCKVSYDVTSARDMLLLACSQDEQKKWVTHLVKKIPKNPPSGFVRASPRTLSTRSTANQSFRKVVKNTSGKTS

The inhibition is the drop in the measured response relative to a control, in per cent. With `COc1ccc(Nc2ncc(-c3ccccc3)o2)cc1OC`, the inhibition in experiment [1] came to 3.42%; in experiment [2] it was 0.5%; in experiment [3] it was 2.14%; in experiment [4] it was 0.71%; in [5], 3.32%; in experiment [6], 0.93%. The inhibition in experiment [7] is 3.83%; in experiment [8], -0.11%; in experiment [9], -0.56%; in experiment [10], -0.21%.
Regarding `Cc1cc(O)cc(C)c1/C=C/c1cncc(C(N)=O)c1`, the inhibition stood at 2.16% in experiment [1]; 3.14% in experiment [2]; 2.74% in experiment [3]; 2.79% in experiment [4]; 5.83% in [5]; 0.33% in experiment [6]. Besides, the inhibition was found to be 3.49% in [7], 1.71% in [8], 3.29% in experiment [9] and 2.2% in [10].
For `COc1cccc(Nc2nccc(-c3cnn4ncccc34)n2)c1`, the inhibition in experiment [1] was 37.4%; in [2] it was 4.36%; in experiment [3], 41.4%; in experiment [4], 5.54%; in experiment [5], 37.6%; in experiment [6], 1.94%. Besides, the inhibition in experiment [7] was 14.5%; in [8], -0.56%; in experiment [9] it was -0.01%; in experiment [10], -0.95%.
Consider `CCS(=O)(=O)c1ccc(OC)c(Nc2ncc(-c3cccc(F)c3)o2)c1`, for which the inhibition amounted to 3.8% in experiment [1]; 4.67% in experiment [2]; 4.73% in experiment [3]; 4.88% in experiment [4]; 8.02% in [5]; 3.78% in [6]. Further, the inhibition in experiment [7] was 6.47%; in [8], 3.37%; in [9], 2.6%; in experiment [10], 2.49%.
For `CN1CCC(n2cnc(-c3ccc(F)cc3)c2-c2ccnc(NCCO)n2)CC1`, the inhibition is 14.8% in experiment [1]; 6.16% in experiment [2]; 11% in experiment [3]; 1.3% in experiment [4]; 4.89% in experiment [5]; 2.55% in experiment [6]. In addition, the inhibition in experiment [7] worked out at 5.54%; in experiment [8] it was 3.06%; in experiment [9] it was 5.03%; in experiment [10], 0.7%.
For `CN(c1ccc(NC(=O)NCCN2CCOCC2)cc1)c1ccnc(Nc2ccc(CS(C)(=O)=O)cc2)n1`, the inhibition came to 1.04% in experiment [1]; 1.13% in [2]; 0.94% in experiment [3]; 2.25% in experiment [4]; 2.49% in experiment [5]; 0.06% in experiment [6]. For the same compound, the inhibition in experiment [7] turned out to be 0.57%; in [8], 2.36%; in experiment [9] it was 4.38%; in experiment [10], 1.51%.
On to `COc1cc(N2CCN(C(C)C)CC2)ccc1Nc1nc(Nc2cccc3ncccc23)c2cc[nH]c2n1`, for which the inhibition in [1] is 4.37%; in [2], -0.78%; in experiment [3], 4.56%; in experiment [4] it was -1.01%; in experiment [5] it was 2.36%; in [6] it was 0.84%. Besides, the inhibition in experiment [7] is 0.42%; in experiment [8], 0.02%; in [9], -0.18%; in [10] it was 0.12%.
For `Cc1c2ccc(N(C)c3ccnc(Nc4cccc(S(N)(=O)=O)c4)n3)cc2nn1C`, the inhibition in experiment [1] was 0.98%; in experiment [2], 2.69%; in [3], 2.71%; in experiment [4], 3.15%; in experiment [5], 5.31%; in [6], 2.54%. In addition, the inhibition in experiment [7] is 4.29%; in experiment [8] it was 2.29%; in experiment [9], 1.21%; in experiment [10], 1.12%.
